In PubChem BioAssay (NCI):
The panel holds about 79,000 compounds, 15% with a hit somewhere; the sample as a whole holds those more often. Cut-off read from the data, not from the text of the source: active = growth inhibition above about 70%; inactive = the rest.

How the values were obtained:
[1] = NCI Yeast Anticancer Drug Screen. Data for the rad50 strain (AID 155);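 note: 0% = growth of vehicle-only cultures of the same strain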; details: S. cerevisiae rad50 strain growth inhibition; at 50.0 µM; hits give high values
Method in brief: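 Yeast carrying a defined DNA repair defect were exposed to test compounds, and growth was compared with vehicle-treated controls to give percent inhibition.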

[2] = NCI Yeast Anticancer Drug Screen. Data for the mec2-1 strain (AID 157); details: S. cerevisiae mec2-1 strain, at 50.0 µM, hits give high values
Method in brief: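 Readout is yeast growth inhibition, normalised to vehicle-treated controls, in the mec2-1 strain exposed to compound.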

[3] = NCI Yeast Anticancer Drug Screen. Data for the sgs1 mgt1 strain (AID 161);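 note: 0% = growth of cultures given vehicle only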; details: S. cerevisiae sgs1 mgt1 strain, at 50.0 µM, hits give high values
Method in brief: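 Compounds are added to genetically altered yeast, and growth is compared with cultures given vehicle alone to give percent inhibition.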

[4] = NCI Yeast Anticancer Drug Screen. Data for the cln2 rad14 strain (AID 165);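 note: 0% = growth equal to vehicle treated cultures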; details: S. cerevisiae cln2 rad14 strain, at 50.0 µM, hits give high values
Method in brief: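 Relative to vehicle controls, growth inhibition of compound-treated cln2 rad14 yeast was recorded.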

[5] = NCI Yeast Anticancer Drug Screen. Data for the bub3 strain (AID 167); details: S. cerevisiae bub3 mutant strain, at 50.0 µM, hits give high values
Method in brief: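 Compounds were applied to a genetically altered yeast strain carrying a cell-cycle control defect. Growth inhibition was scored against vehicle-treated controls.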

[6] = NCI Yeast Anticancer Drug Screen. Data for the mlh1 rad18 strain (AID 175); details: S. cerevisiae mlh1 rad18 strain growth inhibition; at 50.0 µM; hits give high values
Method in brief: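 Test agents were incubated with a yeast strain of defined genotype (DNA damage repair defect). Inhibition of growth was derived by comparison with vehicle-exposed cultures.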

Measured: growth inhibition

C=CCN(N=O)C(=O)NCCCCC(NC(C)=O)C(=O)NCc1ccccc1 (stereo unspecified)
inactive: [1] -10.2% | [2] -22.6% | [3] -21.9% | [4] -6.3% | [5] 5.1% | [6] -14%

O=[N+]([O-])c1ccc(N=Cc2ccc(O)cc2)cc1
inactive: [1] -17.9% | [2] -19.2% | [3] -30.2% | [4] -27.3% | [5] -4.35% | [6] -67.2%

CC(Nc1cccc(Cl)c1)c1ccncc1 (stereo unspecified)
inactive: [1] 4.05% | [2] 12% | [3] -15.2% | [4] -5.55% | [5] 24.6% | [6] -11.4%

O=C(CCCSCCCC(=O)NN=C1CCSCC1)NN=C1CCSCC1
inactive: [1] -0.9% | [2] -4.3% | [3] 10.8% | [4] 21.2% | [5] -7.85% | [6] -7.65%

CCOC(=O)C(O)(NC(=O)Nc1ccc(F)cc1)C(F)(F)F (stereo unspecified)
inactive: [1] -22.4% | [2] -22.3% | [3] -72.9% | [4] -35.9% | [5] -37.3% | [6] -60.9%

COc1ccc(C2=C(C#N)C(=C(C#N)C#N)NC(N)=C2C#N)cc1
inactive: [1] -11.1% | [2] -1.25% | [3] -21.8% | [4] -4.75% | [5] -19.4% | [6] -17.4%

CC(Cl)(CCl)C(=O)NCNC(=O)C(C)(Cl)CCl (stereo unspecified)
inactive: [1] 51.5% | [2] 3.8% | [3] 8.2% | [4] -19.1% | [5] 15.8% | [6] 28.2%

O=S1(=O)c2ccccc2NC(c2ccc3ccccc3c2)CC1c1ccccc1F (stereo unspecified)
inactive: [1] -25.3% | [2] -28.1% | [3] -47% | [4] 4.95% | [5] -18.4% | [6] -14.2%

Cc1[nH]c(=O)[nH]c(=O)c1-n1nnc2ccccc2c1=O
inactive: [1] 21.9% | [2] 12.8% | [3] 20.7% | [4] -7.05% | [5] 8.3% | [6] 6.8%

CS(=O)(=O)N1C=CC2C(C=C1)C1(c3ccccc3)OC2(c2ccccc2)c2ccccc21 (stereo unspecified)
inactive: [1] -9.75% | [2] -9.25% | [3] 0.35% | [4] -39.7% | [5] 2.95% | [6] -19.5%

Cc1ccc(S(=O)(=O)/N=C2\CCN(S(=O)(=O)c3ccccc3)N2S(=O)(=O)c2ccc(C)cc2)cc1
inactive: [1] 17.6% | [2] 15.5% | [3] 14.3% | [4] 9.85% | [5] 11.8% | [6] 46.5%

CCN(CC)CC(O)c1cccc2cc(Cl)ccc12 (stereo unspecified)
inactive: [1] -3.25% | [2] -8.85% | [3] 28% | [4] -15.2% | [5] -2.55% | [6] -14%

CC(=O)Oc1cc2c3ccccc3ccc2c2ccccc12
inactive: [1] 13% | [2] -9.5% | [3] 10.1% | [4] -2.9% | [5] 8.85% | [6] 0.05%

Cn1cnc([N+](=O)[O-])c1Sc1n[nH]c(-c2ccc(Cl)cc2)n1
inactive: [1] -11.6% | [2] 1.7% | [3] -7.75% | [4] 21.4% | [5] 17.1% | [6] -6.05%

COc1cccc(/S(C)=N/S(=O)(=O)c2ccc(C)cc2)c1 (stereo unspecified)
inactive: [1] -11.2% | [2] -7.15% | [3] 2.8% | [4] -6.65% | [5] -8.65% | [6] 8.5%

O=C(/C=N\O)c1ccccc1[N+](=O)[O-]
inactive: [1] -5.6% | [2] -4.85% | [3] 7.6% | [4] -37.5% | [5] -1.35% | [6] -19.1%

CCOC(=O)C(=CNC(=S)c1ccncc1)C(=O)OCC
inactive: [1] -41.6% | [2] -64.5% | [3] -25.8% | [4] 18.9% | [5] -6.6% | [6] -36%

COc1ccc(C(=O)O/N=C2/CCC/C2=C\c2ccccc2)cc1
inactive: [1] 13.8% | [2] 13.2% | [3] 33.6% | [4] 26.4% | [5] 10.9% | [6] 8.4%

COc1cc([N+](=O)[O-])c(OC)cc1N
inactive: [1] 2.45% | [2] -8.3% | [3] -13.1% | [4] -27.4% | [5] -27.4% | [6] 27.6%

COc1cc(C=O)c([N+](=O)[O-])cc1OC
inactive: [1] 14.2% | [2] -20.7% | [3] 18.2% | [4] 20.9% | [5] -8.5% | [6] -8.85%

C=C1c2ccccc2N(S(=O)(=O)c2ccc(C)cc2)C12CCCCC2
inactive: [1] 3.9% | [2] 14.6% | [3] -10.2% | [4] -3.2% | [5] -0.7% | [6] -6%

CC(OC(=O)Nc1ccccc1)c1ccccc1 (stereo unspecified)
inactive: [1] 37.2% | [2] 7.9% | [3] 11.9% | [4] 9.9% | [5] 9.2% | [6] 17.4%

COc1ccc2c(c1)N1CCc3cc(OC)c(OC)cc3C1C2 (stereo unspecified)
inactive: [1] 15.8% | [2] -5.15% | [3] 25.2% | [4] 9.5% | [5] 25% | [6] 34.4%

CC1(C)CCC(C)(C)C1C(=O)NC(O)C(=O)O (stereo unspecified)
inactive: [1] -21.4% | [2] 8.8% | [3] -33% | [4] -2.2% | [5] 3.25% | [6] -9.8%

CC(=O)Nc1ccc(/C=C2\CCOC2=O)cc1[N+](=O)[O-]
inactive: [1] 6.8% | [2] 8.2% | [3] 7.15% | [4] 57.5% | [5] 8% | [6] 3.6%

O=C(Nc1cccc(Cc2cccc(NC(=O)c3ccccc3)c2)c1)c1ccccc1
inactive: [1] 5.65% | [2] -1.9% | [3] -11.9% | [4] -41.1% | [5] -2.35% | [6] -0.35%

Nc1cc(N)[nH]c(=S)n1
inactive: [1] 16.8% | [2] 10.2% | [3] 13.9% | [4] -10.9% | [5] -3.95% | [6] -2.35%

Oc1cccnc1I
inactive: [1] 24.4% | [2] 3.1% | [3] 18.5% | [4] 19.5% | [5] 18% | [6] 10.2%

CCS(=O)CCCN1CCc2ccccc2C1 (stereo unspecified)
inactive: [1] 25.5% | [2] -0.95% | [3] 13.9% | [4] -33% | [5] -3% | [6] -5.95%

O=C(c1ccccc1)N(Cc1ccccc1)Cc1ccccc1
inactive: [1] 1% | [2] 35.1% | [3] 26.4% | [4] -34.2% | [5] 41% | [6] 28.2%

CN1CCN(CC(=O)N2c3ccccc3Sc3cc4ccccc4cc32)CC1
inactive: [1] 2.3% | [2] -3.3% | [3] -30% | [4] -1.95% | [5] -13.7% | [6] 28.6%

O=C(/C(=C(/[O-])C(F)(F)F)[n+]1cccc2ccccc21)C(F)(F)F
inactive: [1] -8.6% | [2] -4.65% | [3] -11.2% | [4] -10.4% | [5] -1.4% | [6] 5.2%

COc1ccc(CCNC(=S)N/C=C(\C#N)S(=O)(=O)c2ccc(C)cc2)cc1OC
inactive: [1] 6% | [2] -0.6% | [3] 4.55% | [4] 3.45% | [5] -19.8% | [6] -11.6%

Cc1ccc(Cl)cc1NC(=O)Oc1ccccc1C(=O)OCc1ccccc1
inactive: [1] -31.9% | [2] -1.55% | [3] 18.5% | [4] -37.3% | [5] 20.2% | [6] 19.9%

O=C1OC(c2ccccc2)=CC1Cc1ccccc1 (stereo unspecified)
inactive: [1] 34.9% | [2] -2.35% | [3] 1.85% | [4] 3.4% | [5] -3% | [6] -8%

C(/C=N/NC1=NCCCCN1)=N\NC1=NCCCCN1
inactive: [1] -6.7% | [2] -13% | [3] -9.05% | [4] 4.5% | [5] -13.6% | [6] -11.2%
